Experimental findings from PubChem BioAssay (Tox21) are described below.

Records with an inconclusive call do not appear. The source made the active and inactive calls. Calls follow the shape of the dose curve; as a rule, active = well fitted curve in the direction sought with a large enough effect in the repeat runs; inconclusive = weak or mixed curves; inactive = no such curve, though single readings can be large; an effect the other way counts as inactive or inconclusive.

A short description of test [1]: qHTS assay to identify small molecule agonists of the RXR signaling pathway - cell viability counter screen (AID 1159529). Also: nearly all actives have a fitted effect of over 50% in size. The method, boiled down:
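Cell viability is measured by CellTiter-Glo luminescence, 30 min at room temperature, in wells already read for beta-lactamase. Engineered HEK 293T cells (RXR-alpha-UAS-bla) are dosed 16 hr at 37 C. Tetraoctyl ammonium bromide serves as positive control.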
A general note: qHTS replaces the single test concentration by a dilution series.

The nature of test [2]: qHTS assay to identify small molecule antagonists of the retinoid acid receptor (RAR) signaling pathway - cell viability counter screen (AID 1159551). Also: nearly all actives have a fitted effect of over 35% in size. The method, boiled down:
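Seed C3RL4 cells; next day add compound, then retinol to 1 uM final; incubate 6 h at 37 C; add CellTiter-Glo; read luminescence after 30 min at RT.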

A short description of test [3]: qHTS assay to identify small molecule antagonists of the retinoic acid receptor (RAR) signaling pathway (AID 1159552; also: nearly all actives have a fitted effect of over 50% in size). The method, boiled down: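 Quantitative HTS in C3RL4 RARE-luciferase reporter cells. Compounds were added with 1 uM (final) retinol; luminescence was read after 6 hr.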
Test [4] can be described thus: qHTS assay to identify small molecule agonists of the retinoic acid receptor (RAR) signaling pathway (AID 1159553). As to conditions: C3RL4 RARE luciferase reporter, agonist, 6 h; activation: at 73.3 µM (top of the series) unless noted. The method, boiled down: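 Activation of retinol signaling was monitored via a RARE luciferase reporter in C3RL4 cells. After 6 hr compound treatment at 37 C, detection reagent was added for 30 min at room temperature before luminescence reading.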

The nature of test [5]: qHTS assay to identify small molecule antagonists of the estrogen related receptor (ERR) signaling pathway - cell viability counter screen (AID 1224818).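 Also: viability measured after 17.5 h of compound exposure.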 The gist of the method: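 In the same ERR cell assay, compound-treated wells (17.5 h, 37 C) were multiplexed with a fluorogenic viability reagent, CellTiter-Fluor, read after 30 min to flag cytotoxic substances.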
Test [6] in a line: qHTS assay to identify small molecule antagonists of the estrogen related receptor signaling pathway with the pleiotropic PPARgamma coactivator (PGC) cell viability counter screen (AID 1224822). The gist of the method:
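Compounds in DMSO, with positive and negative controls, were applied to PGC/ERR cells (2,000/well) and left 17.5 h at 37 C before CellTiter-Fluor detection.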

`Cc1nnc(NS(=O)(=O)c2ccc(N)cc2)s1`: the Potency result in test [1] and in test [2] was “inactive” each time.
`COc1ccc(N)c(OC)c1`: the Potency entry in test [1] and in test [2] was “inactive” throughout.
Take `CCCCCCCCCCCCCC(=O)O`: the Potency result in test [1] and in test [2] was “inactive” each time.
With `CC(=O)Nc1ccc(CC(=O)O)cc1`, the Potency entry in test [1] and in test [2] was “inactive” throughout.
As for `CO[Si](CCCNCCN)(OC)OC`, the Potency entry in test [1], in test [2] and in test [3] was “inactive” in each case.
For the compound `Cc1ncc(CO)c(CO)c1O`, the Potency entry in test [1] and in test [2] was “inactive” throughout.
On to `CCCCCCCC(=O)O`, for which the Potency entry in test [1] and in test [2] was “inactive” each time.
For the compound `Cc1ccc(C(C)C)cc1`, the Potency entry in test [1], in test [2] and in test [3] was “inactive” in each case.
With `CC1(C)C(=O)N(Cl)C(=O)N1Cl`, the Potency entry in test [1] and in test [2] was “inactive” in each case.
For the compound `CC[N+](CC)(CC(=O)Nc1c(C)cccc1C)Cc1ccccc1`, the Potency entry in test [1] and in test [2] was “inactive” each time.
For the compound `OB(O)O`, the Potency result in test [1], in test [2] and in test [3] was “inactive” in each case.
Take `Cc1ccc(C)c(S(=O)(=O)O)c1`: the Potency entry in test [1], in test [2] and in test [3] was “inactive” each time.
Turning to `O=C(O)Cc1c[nH]c2ccccc12`, the Potency result in test [1] and in test [2] was “inactive” throughout.
As for `O=C(O)C1=NN(c2ccc(S(=O)(=O)O)cc2)C(=O)C1`, the Potency entry in test [1], in test [2] and in test [3] was “inactive” in each case.
As for `C1CCCNCC1`, the Potency result in test [1] and in test [2] was “inactive” in each case.
Take `Cc1ccccc1Cl`: the Potency entry in test [1] and in test [2] was “inactive” in each case.
As to `COC(=O)OC`, the Potency entry in test [1] and in test [2] was “inactive” throughout.
For `OCc1ccc(Cl)cc1Cl`, the Potency entry in test [1], in test [2] and in test [3] was “inactive” each time.
For the compound `CC(O)CNCC(C)O` (centres undefined), the Potency entry in test [1] and in test [2] was “inactive” in each case.
In the case of `Cc1ccc(Cl)cc1`, the Potency result in test [1] and in test [2] was “inactive” throughout.
Take `CC(=O)OCc1ccc2c(c1)OCO2`: the Potency entry in test [1] and in test [2] was “inactive” throughout.
In the case of `CCc1cccc(CC)c1N`, the Potency entry in test [1] and in test [2] was “inactive” each time.
On to `CC(C)(CO)CO`, for which the Potency entry in test [1] and in test [2] was “inactive” throughout.
For `N[C@@H](Cc1cc(I)c(Oc2ccc(O)c(I)c2)c(I)c1)C(=O)O`, the Potency result in test [1] and in test [2] was “inactive” throughout.
As for `COc1cc(NC(=O)CC(C)=O)c(OC)cc1Cl`, the Potency entry in test [1], in test [2] and in test [3] was “inactive” each time.
For `O=[N+]([O-])c1cc(C(F)(F)F)ccc1Cl`, the Potency result in test [1] and in test [2] was “inactive” throughout.
As for `O=C1C(N(CO)C(=O)NCO)N(CO)C(=O)N1CO` (centres undefined), the Potency entry in test [1], in test [2] and in test [3] was “inactive” throughout.
For the compound `NC(N)=S`, the Potency entry in test [1] and in test [2] was “inactive” each time.
Turning to `CCc1cccc(O)c1`, the Potency result in test [1] and in test [2] was “inactive” each time.
With `NC1CCCCC1N` (centres undefined), the Potency result in test [1], in test [2] and in test [3] was “inactive” each time.
Take `CC(=O)CC(=O)N(C)C`: the Potency entry in test [1] and in test [2] was “inactive” throughout.
As for `CC/C=C(\C(=O)N[C@@H]1C(=O)N2C(C(=O)OCOC(=O)C(C)(C)C)=C(COC(N)=O)CS[C@H]12)c1csc(N)n1`, the Potency entry in test [1], in test [2] and in test [3] was “inactive” in each case.
Take `CCCN(CCC)C(=O)SCC`: the Potency entry in test [1] and in test [2] was “inactive” throughout.
In the case of `CC(C)c1ccc(C(C)C)cc1`, the Potency result in test [1] and in test [2] was “inactive” in each case.
`Cc1ccccc1C=O`: the Potency result in test [1] and in test [2] was “inactive” each time.
On to `O=C(NCC1CCCCN1)c1cc(OCC(F)(F)F)ccc1OCC(F)(F)F` (centres undefined), for which the Potency entry in test [1] and in test [2] was “inactive” throughout.
Turning to `O=C1O[C@H]([C@H](O)CO)C(O)=C1O`, the Potency result in test [1] and in test [2] was “inactive” each time.
In the case of `CC(C)(C)NC[C@H](O)COc1nsnc1N1CCOCC1`, the Potency result in test [1] and in test [2] was “inactive” throughout.
For `OC1CCCCC1`, the Potency entry in test [1], in test [2], in test [3] and in test [4] was “inactive” throughout.
As for `Clc1cccc(Cl)c1NC1=NCCN1`, the Potency entry in test [1], in test [2] and in test [6] was “inactive” throughout. Also, the compound was classed as inactive in test [5].
Regarding `CC(COCC(C)OC(=O)c1ccccc1)OC(=O)c1ccccc1` (centres undefined), the Potency result in test [1], in test [2], in test [3] and in test [4] was “inactive” each time.
`COC(=O)CCCCC(=O)OC`: the Potency result in test [1], in test [2], in test [3] and in test [4] was “inactive” each time.
Regarding `CCCOCC(C)O` (centres undefined), the Potency result in test [1], in test [2], in test [3] and in test [4] was “inactive” each time.
Take `CC(=O)C(C)C`: the Potency entry in test [1], in test [2], in test [3] and in test [4] was “inactive” each time.
As for `O=C1CCCCCCCCCCC1`, the Potency entry in test [1], in test [2], in test [3] and in test [4] was “inactive” throughout.
Turning to `CCn1cc(C(=O)O)c(=O)c2cc3c(cc21)OCO3`, the Potency result in test [1], in test [2] and in test [6] was “inactive” each time. Besides, the compound was called inactive in test [5].
On to `CCCCCC(C)=O`, for which the Potency result in test [1], in test [2], in test [3] and in test [4] was “inactive” throughout.
`CC(=O)c1nccs1`: the Potency entry in test [1], in test [2], in test [3] and in test [4] was “inactive” each time.
Consider `O=c1c(O)c(-c2ccc(O)c(O)c2)oc2cc(O)cc(O)c12`, for which the Potency entry in test [1], in test [2] and in test [6] was “inactive” each time.
